14 molecules from PubChem BioAssay (Tox21) can be followed below.

Records with an inconclusive call do not appear. Where a call stands in place of a potency, no number is given. Calls of active or inactive are those of the source. Calls follow the shape of the full dose curve.

For this experiment, the target named is Vitamin D3 receptor (Homo sapiens) (UniProt P11473). Kind of experiment: qHTS assay to identify small molecule agonists of the vitamin D receptor (VDR) signaling pathway (AID 743222). Conditions: HEK293T VDR-UAS-bla, beta-lactamase FRET ratio, 16 h; series mostly up to 63.5 µM. In short, it runs like this: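 Agonist mode, beta-lactamase reporter: fluorescence from LiveBLAzer B/G FRET substrate (2 h, room temperature) read after 16 h compound treatment at 37 C of VDR-bla cells, which were pre-incubated 4 h after seeding.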
Sequence of Vitamin D3 receptor (Homo sapiens) (P11473 whole entry, looked up): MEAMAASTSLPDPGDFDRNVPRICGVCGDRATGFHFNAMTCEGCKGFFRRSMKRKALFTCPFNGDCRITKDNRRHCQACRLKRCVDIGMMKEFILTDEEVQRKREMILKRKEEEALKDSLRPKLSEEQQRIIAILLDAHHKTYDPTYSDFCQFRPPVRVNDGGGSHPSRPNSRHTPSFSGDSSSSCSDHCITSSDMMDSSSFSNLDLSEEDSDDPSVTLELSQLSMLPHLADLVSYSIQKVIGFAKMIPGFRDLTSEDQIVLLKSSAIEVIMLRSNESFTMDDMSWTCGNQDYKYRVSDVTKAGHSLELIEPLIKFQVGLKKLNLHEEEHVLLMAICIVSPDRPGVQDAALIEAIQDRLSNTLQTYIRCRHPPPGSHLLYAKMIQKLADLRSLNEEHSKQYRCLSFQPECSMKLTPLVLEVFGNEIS
As to `CO[Si](CCCNc1ccccc1)(OC)OC`, the Potency result is “inactive”.
As to `CCCCCCOC(=O)c1ccc(O)cc1`, the Potency result is “inactive”.
In the case of `COc1cc(-c2ccc(N=C=O)c(OC)c2)ccc1N=C=O` it was “inactive”; in that of `CCC(CN)=C(c1ccccc1)c1ccccc1`, “inactive”; in that of `Clc1ccc(C(Cn2ccnc2)OCc2ccc(Sc3ccccc3)cc2)c(Cl)c1` (centres undefined), “inactive”.
Turning to `CCCCCCCCCCCCCC[P+](CCCC)(CCCC)CCCC` (tested in a mixture with another compound), the Potency result was “inactive”.
To `Nc1c(Cl)cc(Cl)cc1Cl` belongs “inactive”; to `CN1CCN(CCC(=O)N2c3ccccc3Sc3ccc(C(F)(F)F)cc32)CC1`, “inactive”; to `Cc1cc(N)c(S(=O)(=O)O)cc1Cl`, “inactive”.
In the case of `COC(=O)C1=C(C)NC(C)=C(C(=O)OCCc2ccc(N3CCN(C(c4ccccc4)c4ccccc4)CC3)cc2)C1c1cccc([N+](=O)[O-])c1` (centres undefined), the Potency entry is “inactive”.
On to `c1ccc(CSCc2ccccc2)cc1`, for which the Potency entry was “inactive”.
In the case of `CCC(N)(CO)CO` it was “inactive”; in that of `Cn1cc(C(=O)[C@@H]2CCc3nc[nH]c3C2)c2ccccc21`, “inactive”.
Consider `O=C(c1ccc(O)cc1O)c1ccc(O)cc1O`, for which the Potency result is “inactive”.
